# High-throughput results: PubChem, several laboratories
# The list is a sample of the results.
# PostGolgi yeast – phenotypic screen on post-Golgi transport, primary screen | AID 739, 2007 | post-Golgi transport phenotypic cell assay | inhibition, % at 10 µM | actives 0.9% (n = 98,000);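 further: yeast cells grown in 1536-well plates; yeast grown about 18 h at 30C before absorbance read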
# CYP2C19 inhib – blockers of cytochrome P450 2C19 activity – biochemical, luminescence, ADME assay, primary screen; AID 778, 2007; P33261; CYP2C19 Supersomes, luciferin-H EGE luminescence, 30 min; inhibition, % at 5 µM; actives 21% (n = 96,000);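 active means CYP2C19 inhibition above a set limit at 5 µM in the primary screen, cut at about 50% in these data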;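 further: plate controls were negative control wells for no effect and 2.5 mM tranylcypromine positive control for full effect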
# PostGolgi ctrl – growth inhibition of yeast control strain, primary screen, counter-screen for post-Golgi transport modulator project; actives 5% (n = 98,000); AID 738, 2007; efflux-deficient yeast background strain, growth absorbance A615, 16 h; inhibition, % at 10 µM
# CYP2C19 activ – human CYP2C19 activators, primary screen, biochemical, luminescence. 96,000 tested, under 10 active. Cytochrome P450 2C19 (Homo sapiens), P33261. recombinant CYP2C19, luciferin-H EGE luminescence; active compounds read high; 0 = fully inhibited enzyme, 1 = untreated enzyme. activation factor at 5 µM;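 active means activation factor of at least 2 at 5 µM in the primary screen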;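 further: 0 = wells with 2.5 mM tranylcypromine and 1 = vehicle-only wells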
# CYP2C9 inh – blockers of cytochrome P450 2C9 activity – biochemical, luminescence, ADME assay, primary screen; P11712; CYP2C9 Supersomes, luciferin-H conversion; inhibition, % at 5 µM; actives 20% (n = 96,000); AID 777, 2007;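 active means blocking of liver enzyme CYP2C9 beyond about 50% at 5 µM, limit read from the data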
# Target sequence (P11712 whole entry, looked up): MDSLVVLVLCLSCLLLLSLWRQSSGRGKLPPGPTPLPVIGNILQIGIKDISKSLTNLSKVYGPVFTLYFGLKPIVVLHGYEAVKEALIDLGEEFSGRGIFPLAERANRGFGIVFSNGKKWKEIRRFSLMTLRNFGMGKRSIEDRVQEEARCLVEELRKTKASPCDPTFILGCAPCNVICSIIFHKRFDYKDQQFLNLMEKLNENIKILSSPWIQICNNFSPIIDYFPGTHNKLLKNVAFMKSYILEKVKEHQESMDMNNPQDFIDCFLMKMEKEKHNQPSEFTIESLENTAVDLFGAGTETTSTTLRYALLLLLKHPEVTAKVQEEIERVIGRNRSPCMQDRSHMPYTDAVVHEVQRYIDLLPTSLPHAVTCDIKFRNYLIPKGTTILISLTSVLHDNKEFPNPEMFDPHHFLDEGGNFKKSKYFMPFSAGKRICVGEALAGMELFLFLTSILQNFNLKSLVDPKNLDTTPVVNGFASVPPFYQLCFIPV
# CYP2C9 act – human CYP2C9 activators, primary screen, biochemical, luminescence; actives 1.4% (n = 96,000); recombinant CYP2C9, luciferin-H conversion; active compounds read high; factor 1 = untreated enzyme, 0 = blocked; Cytochrome P450 2C9 (Homo sapiens), P11712; activation factor at 5 µM;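 active means activation factor of 2 or more for CYP2C9 at a 5 µM dose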;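 further: 0 = sulfaphenazole-blocked wells and 1 = vehicle-only wells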
# * hit, by the source's call; . = no result shown. Unless noted, no stated cut-off is given here; in the data, active means inhibition above about 30%; inactive means the rest.
SMILES,PostGolgi yeast,CYP2C19 inhib,PostGolgi ctrl,CYP2C19 activ,CYP2C9 inh,CYP2C9 act
Oc1ccc(N2CCN(C(c3cccnc3)c3nnnn3Cc3ccccc3)CC2)cc1 (configuration not stated),12.6,52.2*,10.2,0.5,57.1*,0.4
O=C(c1ccc(Br)cc1)N1CCN(S(=O)(=O)c2ccccc2)CC1,-3.5,70.5*,35.1*,0.3,41.9,0.6
CCOC(=O)C1C(c2cccc(Cl)c2Cl)NC(=O)NC1(O)C(F)(F)F (configuration not stated),3.6,20.8,3.7,0.8,1.0,1
Nc1cc(C(=O)c2cccs2)ccc1Cl,.,87.3*,.,0.1,40.9,0.6
CCN(CC)c1ccc(C2C(C(=O)OC)=C(C)NC(C)=C2C(=O)OC)cc1,1.7,34.0,1.9,0.7,18.4,0.8
COc1ccc(-c2nnc(SCC(=O)c3cc(C)n(Cc4cccs4)c3C)o2)cc1,-2.5,80.2*,-9.2,0.2,77.8*,0.2
CCOc1ccc(NS(=O)(=O)CC23CCC(CC2=O)C3(C)C)cc1 (configuration not stated),-1.2,15.9,2.8,0.8,-20.0,1.2
COc1cc2c(cc1OC)C(C)N(C(=O)c1cc3ccccc3o1)CC2 (configuration not stated),-5.7,41.9,21.9,0.6,32.9,0.7
CC(=O)N(CCO)Cc1cc2cc(C)cc(C)c2[nH]c1=O,-15.1,1.3,11.9,1,7.5,0.9
COc1ccc(C(C#N)C2(C)OCCO2)cc1OC (configuration not stated),-2.4,14.5,1.7,0.9,27.1,0.7
CC(C)(C)OC(=O)N1CCC[C@H]1c1nnc(SCc2ccc(Cl)cc2Cl)o1,17.8,40.0,14.7,0.6,23.7,0.8
O=C(COC(=O)C1CCN(S(=O)(=O)c2cccs2)CC1)c1cc2ccccc2o1,4.1,8.7,11.9,0.9,18.7,0.8
CCCCOc1ccccc1NC(=O)CC1Nc2ccccc2NC1=O (configuration not stated),.,26.2,.,0.7,64.5*,0.4
O=C1CC(c2cccs2)Cc2nc(NCC3CCCO3)ncc21 (configuration not stated),1.0,85.2*,-0.6,0.1,74.5*,0.3
O=C(C1CCCN1S(=O)(=O)c1ccc(Cl)c(Cl)c1)N1CCOCC1 (configuration not stated),7.2,-0.9,0.6,1,-61.9,1.6
CCCCOc1ccc(C(=O)OC2CC(C)N(C)CC2C)cc1 (configuration not stated),-0.8,11.2,7.2,0.9,1.9,1
CCOc1ccccc1NC(=O)CCCc1nc2ccccc2c(=O)[nH]1,-4.4,25.8,12.5,0.7,9.0,0.9
CCn1cc(C2=NOC(C(=O)Nc3ccc4c(c3)OCO4)C2)c(C)n1 (configuration not stated),20.4,-3.6,0.0,1,44.6,0.6
CN1CCN(C(=O)c2ccccc2-c2ccccc2C(=O)O)CC1,5.5,-15.6,3.7,1.2,-21.1,1.2
COc1ccc(OCC(=O)Nc2ccccc2O)cc1,5.7,98.7*,5.0,0,94.8*,0.1
CCOC(=O)NC(=O)COC(=O)Cc1cc(OC)c(OC)c(OC)c1,-1.6,7.8,6.9,0.9,1.5,1
O=c1ccc(/C=C/c2ccccc2)nn1Cc1ccccc1,-1.6,31.1,27.3,0.7,64.2*,0.4
COc1ccc(S(=O)(=O)N(C)CC(=O)Nc2cccc(C(C)=O)c2)cc1Cl,4.3,92.9*,-3.8,0.1,-18.3,1.2
Cc1noc(C)c1COc1cccc(C(=O)OCC(=O)N2CC(=O)Nc3ccccc32)c1,-1.9,58.9*,3.0,0.4,63.1*,0.4
O=C(CCNS(=O)(=O)c1cccc2nsnc12)N1CC(=O)N(CCc2ccccc2)C(=O)C1,-1.3,12.4,-0.8,0.9,3.9,1
C=CCCCCCCCCC(=O)NN,3.4,100.0*,2.1,0,88.9*,0.1
COCCn1c(SCC(=O)OCc2ccccc2)nc2c1c(=O)[nH]c(=O)n2C,.,-8.9,.,1.1,-3.4,1
O=C(Oc1ccc(-c2cnc3ccccc3n2)cc1)c1ccc(Cl)c([N+](=O)[O-])c1,-10.1,33.9,6.7,0.7,16.0,0.8
NS(=O)(=O)c1ccc(CCNc2nc(CN3CCCCC3)nc3sc4c(c23)CCC4)cc1,-2.0,6.3,16.2,0.9,12.0,0.9
Cc1ccc(C2C(C#N)=C(N)Oc3c2sc2ccccc32)o1 (configuration not stated),-4.5,62.8*,6.7,0.4,81.1*,0.2
